Measurements as given in the supplement of paper PMC3334620.
The full ranking holds about 33,000 sequences; the median of “E-score (-0.5 to 0.5)” is about -0.032, and the highest 2% start at about 0.36. The full list was thinned out, with the highest values kept by preference.

biological target: T1, Sko1 (UniProt Q02100); experiment: PBM E-score (8-mer binding enrichment) (E-score (-0.5 to 0.5)); higher = stronger / more preferred TF binding; conditions: protein concentration: 200 nM; construct: GST-full length
T1 sequence: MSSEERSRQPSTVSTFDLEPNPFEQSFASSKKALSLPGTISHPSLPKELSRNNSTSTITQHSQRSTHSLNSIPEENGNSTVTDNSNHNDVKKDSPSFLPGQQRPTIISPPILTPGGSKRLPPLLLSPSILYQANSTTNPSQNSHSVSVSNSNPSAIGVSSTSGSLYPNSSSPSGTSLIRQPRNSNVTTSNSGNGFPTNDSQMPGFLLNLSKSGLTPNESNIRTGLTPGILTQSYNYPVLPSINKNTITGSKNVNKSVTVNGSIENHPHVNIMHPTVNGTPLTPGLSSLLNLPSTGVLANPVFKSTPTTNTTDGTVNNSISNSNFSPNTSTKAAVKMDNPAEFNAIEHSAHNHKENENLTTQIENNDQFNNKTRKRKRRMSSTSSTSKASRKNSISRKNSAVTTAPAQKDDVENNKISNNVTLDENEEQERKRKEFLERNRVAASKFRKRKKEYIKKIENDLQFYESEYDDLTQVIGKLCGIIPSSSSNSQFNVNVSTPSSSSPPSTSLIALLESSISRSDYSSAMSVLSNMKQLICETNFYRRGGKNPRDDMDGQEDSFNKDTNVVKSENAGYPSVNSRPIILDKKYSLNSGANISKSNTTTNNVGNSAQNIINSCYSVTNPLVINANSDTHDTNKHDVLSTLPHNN
Experimental: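 Universal 'all 10-mer' protein binding microarrays (Agilent AMADID 015681) probed with GST-tagged S. cerevisiae TFs (full-length or DBD) made by in vitro transcription/translation (PURExpress), about 100-200 nM. Bound TF was detected with fluorescent anti-GST. Each ungapped 8-mer (which stands for itself and its reverse complement) is scored by the PBM enrichment score (E-score), a modified Wilcoxon-Mann-Whitney statistic from -0.5 to +0.5, computed with the Universal PBM Analysis Suite. Scale: above 0.35 generally sequence-specific binding.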

Sequence | PBM E-score
AATTACGA | 0.411
AGTCAGAC | -0.203
ATGTGCAC | -0.0142
ACGACGCA | 0.334
ATGCAAAC | 0.108
ACGTGACT | 0.324
CCTGTTCG | -0.0292
TAAAGAGA | 0.0871
CCGCTGTC | -0.153
GAGCGTAA | 0.218
CATACGGA | -0.00572
CAACGTAC | 0.326
CGTCACAA | 0.388
CCGTAGCG | -0.239
CGTCAACA | 0.323
AGGAGCCC | -0.142
AGAAGCAT | -0.0822
CAATGATC | 0.0721
AGTAAGAG | -0.117
ACGTAAGT | 0.465
AGGCTGCC | -0.341
CATTTACC | 0.129
GCTAAGCC | -0.23
CCTCACGC | 0.0875
CGACGTTC | -0.0745

Sequence | PBM E-score
GGTCACCA | -0.28
AGCGTAAT | 0.366
ATTCCCGG | -0.0536
GTGTTCTA | 0.0982
AAGTCACA | 0.0509
AGGTGACA | 0.118
AACGTACC | 0.223
ACAATAGC | -0.0393
ACCACGCC | -0.125
AAGTAGCT | 0.0695
ACGCCCAG | -0.0834
CGTCAGAG | 0.429
GGACATAA | 0.0688
CATCATGG | 0.132
CGCGTATA | 0.244
GGGTTGTA | -0.19
AGTCATGC | -0.0777
CACGTATA | 0.431
CCATGACA | 0.163
ATCTGAGA | -0.0991
GAAAATGC | 0.0279
GAACACAC | -0.0651
CAAAGAAG | -0.00535
CGGTGGAA | -0.188
AGAGGTAG | -0.178

Sequence | PBM E-score
CCTACGCC | -0.0487
ACGTCCAT | 0.39
TAAACGAA | 0.116
ATACGAAT | 0.286
CGCGTGAC | 0.267
CAATACCG | -0.186
CTACTCAC | 0.168
ATATGACC | 0.00457
CGTGTGGC | 0.152
AAAGATGG | -0.0167
AGTATATA | 0.254
GGTCGTTA | -0.0165
ACCGTACG | 0.145
ACGTATTG | 0.464
GACGTGAA | 0.358
AAGGTGCT | -0.238
ACGTCGAT | 0.432
AGTGGGGA | -0.201
GCACGTGA | 0.387
AAAGACTA | 0.026
TACGTATA | 0.483
GGCAGATA | -0.0846
CCGTCTGC | -0.109
ACGTTAGG | 0.244
ACGTTAGA | 0.265

Sequence | PBM E-score
AGGTATGC | 0.118
CCAGTCTA | -0.255
CCATGGAG | -0.266
CAGGTATG | -0.00478
CACACTAC | 0.0507
CCGTAAGC | -0.0492
GTAGATTA | 0.269
AGACTACA | -0.158
GTTACGTA | 0.483
AAAACCAG | -0.0997
ACTCCTAC | 0.0364
AGGTACAG | -0.145
TCAAGTGA | 0.087
ACCGGCCT | -0.0244
CATACCCA | 0.108
AAATGACG | 0.481
CAGAACTC | -0.0896
CCTCATTA | 0.131
CGAGTGGA | -0.154
CGTACGCC | 0.218
GGACGCAA | 0.164
ATAACGAC | 0.241
TGTCGTAA | 0.412
AGTAATGA | 0.247
GTGACACA | 0.145

Sequence | PBM E-score
GACGTGGA | 0.23
ATTTTACC | 0.252
GCACGTCA | 0.477
CTCATATA | 0.0195
GACGTGCA | 0.389
ATGATGCA | 0.376
AAAACGTC | 0.409
ATGTGTTG | 0.203
AAGGTAGT | -0.172
CCTATAGG | -0.205
ACCGTAAT | 0.201
GAACGTAA | 0.428
GCATCGCA | -0.35
AAGACGCC | -0.165
ATGACGAG | 0.462
TAATATTA | 0.362
CCTACGTC | 0.427
AATTGGGT | 0.12
AATGCGTG | 0.214
TAACGCAA | 0.312
GTCGTAAA | 0.282
CTACATAA | 0.194
GGACGACA | 0.0412
AGCGTGAT | 0.147
ATTCGTAA | 0.433

Sequence | PBM E-score
ATACGTAC | 0.473
AAATATTA | 0.295
TACGTAAA | 0.484
ACTAACTA | -0.0162
ACGTTTTG | 0.393
CGCGCTGC | -0.147
CGAGCACA | -0.00253
AGTACGAC | 0.157
AACCCGTG | -0.216
ACGTGGCT | 0.321
AGCAAAAC | 0.0756
ATAGAAAG | -0.115
AGGTAACT | 0.0427
CTACATTA | 0.00265
AAGCGTCA | 0.353
AGGTACTC | -0.109
AGACGAAA | 0.199
TGATAGAA | 0.0834
CTGGCGTC | 0.0837
ACGTGTGA | 0.401
AGAAGTGG | -0.19
ACTCGTCT | -0.0567
AGAGATGG | -0.0345
CTTCGTTA | 0.161
CTCATTGA | -0.0333

Sequence | PBM E-score
CGATGACG | 0.482
TAAACGGA | -0.0437
ATTCTAGG | 0.0401
GGCGAAAA | 0.0196
ACACGTAA | 0.472
GCAAGGCA | 0.0267
CTTATGAA | -0.0245
GGTAATAA | 0.185
CCGTGGTA | -0.172
CCGTAATA | 0.288
ATCCACTA | -0.0731
CCGTTATA | 0.0635
CTTACGAC | 0.16
TAGAGCGA | -0.114
GCTCGTAA | 0.231
ACGTACGC | 0.453
ATCACTCC | -0.0415
TCGCGTAA | 0.393
ACGTACTA | 0.426
ACGGCCCA | -0.317
CACGTGAC | 0.387
ATCACGTC | 0.42
CTGGTACA | -0.00751
